Among the test systems are SK-MEL-2 melanoma; EKVX NSCLC; SN12C renal; UO-31 renal; TK-10 renal; ACHN renal; A498 renal; CCRF-CEM leukemia; MOLT-4 leukemia; SR leukemia; RPMI-8226 leukemia; OVCAR-8 ovarian; OVCAR-5 ovarian; OVCAR-4 ovarian; SK-OV-3 ovarian; IGROV1 ovarian; HS 578T breast; NCI/ADR-RES ovarian; OVCAR-3 ovarian.
Experiment in all cases: NCI-60 one-dose screen, 48 h (100 = growth as untreated, 0 = no growth, -100 = all killed)
Common to all, as to details: 10 µM unless noted

The values below come from PubChem BioAssay (NCI).

The panel holds about 83,000 compounds, 20% with a hit somewhere; the sample as a whole holds those more often.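 Negative percent growth values reflect cell death: -40 means 40% of the cells present at the start died, and -100 means all died.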 A number with no mark means an inactive call. Active and inactive are the calls of the source. How the source made its calls: active means growth percent below 10; inactive means the rest.

Regarding `COc1ccc(-c2c(NC(=O)Nc3ccc(Cl)c(C(F)(F)F)c3)cnn2-c2ccc(S(N)(=O)=O)cc2)cc1`, the growth in the assay with SK-MEL-2 melanoma was -4.24% (active); in the assay with EKVX NSCLC, 61.6%; with SN12C renal, 51.4%; with UO-31 renal, 50.9%; in the assay on TK-10 renal, 30.9%; with ACHN renal, 57.5%. Moreover, the growth with A498 renal was 26.8%; with CCRF-CEM leukemia it was 8.88% (active); with MOLT-4 leukemia, 1.8% (active); in the assay on SR leukemia, 7.38% (active); with RPMI-8226 leukemia, 19.9%; in the assay with OVCAR-8 ovarian, 28.5%. Besides, the growth in the assay on OVCAR-5 ovarian was 60.6%; in the assay on OVCAR-4 ovarian it was 32.8%; in the assay on SK-OV-3 ovarian, 68.4%; in the assay with IGROV1 ovarian it was 33.1%; with HS 578T breast, 49.6%; with NCI/ADR-RES ovarian it was 89.9%.

Consider `OC(COc1ccccc1Cl)CN1CCN(c2ccc(Cl)cc2)CC1` (stereo not drawn), for which the growth in the assay on SK-MEL-2 melanoma was 126%; with EKVX NSCLC, 106%; in the assay on SN12C renal, 106%; with UO-31 renal, 81.7%; in the assay on TK-10 renal it was 117%; in the assay with ACHN renal, 94.6%. For the same compound, the growth was 78.6% in the assay on A498 renal; 46% in the assay on CCRF-CEM leukemia; 95.3% with MOLT-4 leukemia; 92.3% in the assay with SR leukemia; 104% with OVCAR-8 ovarian; 81.9% with OVCAR-5 ovarian. The growth with OVCAR-4 ovarian is 91.7%; in the assay on SK-OV-3 ovarian, 114%; in the assay with IGROV1 ovarian it was 96%; with OVCAR-3 ovarian it was 106%.

Take `Cc1cn(C2CC(N=[N+]=[N-])C(COP(=O)(O)OP(=O)(O)OP(=O)(O)O)O2)c(=O)[nH]c1=O` (stereo not drawn): the growth with SK-MEL-2 melanoma was 107%; with EKVX NSCLC, 116%; in the assay on SN12C renal it was 124%; with UO-31 renal, 98.5%; in the assay with TK-10 renal it was 113%; in the assay on ACHN renal, 124%. In addition, the growth in the assay with A498 renal was 131%; in the assay with CCRF-CEM leukemia it was -98% (active); with MOLT-4 leukemia, 16.8%; in the assay with SR leukemia, 24.3%; in the assay on RPMI-8226 leukemia, 60.7%; with OVCAR-8 ovarian, 120%. For the same compound, the growth in the assay on OVCAR-5 ovarian is 93%; with OVCAR-4 ovarian it was 108%; with SK-OV-3 ovarian, 104%; in the assay with IGROV1 ovarian it was 75.5%; in the assay with HS 578T breast, 133%; with NCI/ADR-RES ovarian it was 111%.

Take `CCOc1ccc(NC(=O)Nc2cc(C(C)C)ccc2C)cc1`: the growth in the assay on SK-MEL-2 melanoma was 68.6%; with EKVX NSCLC, 96.1%; in the assay with SN12C renal, 57.3%; in the assay with UO-31 renal, 15.2%; in the assay with TK-10 renal it was 55%; in the assay with ACHN renal it was 20.6%. Also, the growth with A498 renal was 87.2%; in the assay with CCRF-CEM leukemia, 44.4%; with MOLT-4 leukemia, 72.2%; in the assay with SR leukemia, 36.6%; with RPMI-8226 leukemia it was 43.4%; in the assay with OVCAR-8 ovarian, 27.1%. The growth is 57.7% in the assay on OVCAR-5 ovarian; 44.6% with OVCAR-4 ovarian; 93.4% in the assay on SK-OV-3 ovarian; 50.9% in the assay with OVCAR-3 ovarian; 4.79% (active) in the assay on HS 578T breast.

With `S=c1ssnc1-c1ccccn1`, the growth is 31.6% in the assay on SK-MEL-2 melanoma; 65.2% in the assay with EKVX NSCLC; 38% in the assay on SN12C renal; -40.8% (active) in the assay on UO-31 renal; 40.1% with TK-10 renal; 15.4% in the assay with ACHN renal. For the same compound, the growth in the assay with A498 renal was 13%; with CCRF-CEM leukemia, -6.05% (active); with MOLT-4 leukemia, 0.997% (active); with SR leukemia, -25.5% (active); with RPMI-8226 leukemia, 10.2%; in the assay with OVCAR-8 ovarian, 54.9%. The growth in the assay on OVCAR-5 ovarian is 70.1%; in the assay with OVCAR-4 ovarian, 56.1%; in the assay on SK-OV-3 ovarian, 67.8%; in the assay on IGROV1 ovarian it was 15.2%; in the assay with HS 578T breast, -7.73% (active); with NCI/ADR-RES ovarian it was 48.4%.

Regarding `COC(=O)c1oc2c(C(=O)/C=C/c3ccc(OC)cc3)c(OCCN3CCOCC3)ccc2c1C`, the growth in the assay on SK-MEL-2 melanoma is -30.6% (active); with EKVX NSCLC it was 9.46% (active); in the assay on SN12C renal, 17.5%; in the assay with UO-31 renal it was -66.4% (active); with TK-10 renal it was 25.4%; in the assay on ACHN renal, -34.5% (active). Moreover, the growth in the assay on A498 renal was -47.7% (active); in the assay with CCRF-CEM leukemia, -38.4% (active); in the assay with MOLT-4 leukemia, -20.5% (active); in the assay on SR leukemia, -28% (active); in the assay on RPMI-8226 leukemia it was -50.7% (active); in the assay with OVCAR-8 ovarian, -37.6% (active). For the same compound, the growth with OVCAR-5 ovarian is 29.8%; in the assay with OVCAR-4 ovarian it was 16%; in the assay on SK-OV-3 ovarian, 17.9%; with IGROV1 ovarian, -4.01% (active); in the assay with HS 578T breast, -15.1% (active); with NCI/ADR-RES ovarian, 9.24% (active).

For `Clc1ccc(OCc2nc(-c3ccccc3)n[nH]2)c(Cl)c1`, the growth with SK-MEL-2 melanoma is 103%; in the assay on EKVX NSCLC, 93.8%; in the assay on SN12C renal it was 96.6%; in the assay with UO-31 renal, 77.1%; with TK-10 renal it was 122%; in the assay on ACHN renal, 98%. The growth is 104% in the assay on A498 renal; 85.9% with CCRF-CEM leukemia; 98.7% in the assay on MOLT-4 leukemia; 97.1% with SR leukemia; 96.5% in the assay with OVCAR-8 ovarian; 99.7% in the assay on OVCAR-5 ovarian. The growth is 98.1% with OVCAR-4 ovarian; 80.9% in the assay with SK-OV-3 ovarian; 97.6% in the assay with IGROV1 ovarian; 108% in the assay on OVCAR-3 ovarian; 88.6% with HS 578T breast.

On to `Fc1cccc(F)c1C#Cc1ccc2cccnc2c1`, for which the growth was 84.4% with SK-MEL-2 melanoma; 68.6% with EKVX NSCLC; 88.3% in the assay on SN12C renal; 53.5% with UO-31 renal; 88.4% in the assay with TK-10 renal; 88.5% in the assay with ACHN renal. Further, the growth was 99.7% in the assay with A498 renal; 83.7% with CCRF-CEM leukemia; 71.6% in the assay on MOLT-4 leukemia; 75.4% in the assay with SR leukemia; 70.2% in the assay on RPMI-8226 leukemia; 87.3% in the assay with OVCAR-8 ovarian. The growth in the assay on OVCAR-5 ovarian was 136%; with OVCAR-4 ovarian, 75.1%; in the assay on SK-OV-3 ovarian, 95.7%; in the assay on IGROV1 ovarian, 56.3%; in the assay with HS 578T breast it was 91.6%; with NCI/ADR-RES ovarian it was 90.8%.

Consider `O=C(O)c1ccc2nc(-c3ccc(OCCCCCOc4ccc(-c5nc6ccc(C(=O)O)cc6[nH]5)cc4)cc3)[nH]c2c1`, for which the growth in the assay on SK-MEL-2 melanoma is 101%; in the assay with EKVX NSCLC, 113%; with SN12C renal it was 62.2%; with UO-31 renal, 90.5%; in the assay on TK-10 renal, -2.6% (active); with ACHN renal, 98.4%. The growth in the assay on A498 renal is 53.6%; in the assay with CCRF-CEM leukemia, 76.1%; in the assay with MOLT-4 leukemia it was 87.7%; with SR leukemia it was 120%; in the assay with RPMI-8226 leukemia, 123%; in the assay with OVCAR-8 ovarian, 49%. Also, the growth in the assay with OVCAR-5 ovarian is 9.11% (active); with OVCAR-4 ovarian, 82.6%; in the assay with SK-OV-3 ovarian, 48.8%; with IGROV1 ovarian, 109%; in the assay with HS 578T breast it was 82.7%; in the assay with NCI/ADR-RES ovarian, 33.1%.
